The panel holds about 79,000 compounds, 15% with a hit somewhere; the sample as a whole holds those more often. Calls of active or inactive are those of the source. Cut-off read from the data, not from the text of the source: active = growth inhibition above about 70%; inactive = the rest. Where a SMILES comes first, the peptide text is derived from it. [ ]: non-standard residue; d: D form. The star is where a group is joined. ξ: configuration not given here. ξL = CC(C)CC(N)C(=O)O; ClAc = O=C(CCl)*
Legend:
[1] = NCI Yeast Anticancer Drug Screen. Data for the rad50 strain (AID 155);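 note: 0% = growth of vehicle-only cultures of the same strain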; settings: S. cerevisiae rad50 strain growth inhibition; at 50.0 µM; active compounds read high
Outline: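 Yeast carrying a defined DNA repair defect were exposed to test compounds, and growth was compared with vehicle-treated controls to give percent inhibition.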

[2] = NCI Yeast Anticancer Drug Screen. Data for the sgs1 mgt1 strain (AID 161);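 note: 0% = growth of cultures given vehicle only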; settings: S. cerevisiae sgs1 mgt1 strain, at 50.0 µM, active compounds read high
Outline: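 Read-out: growth inhibition vs vehicle controls. Cells: mutant yeast strain deficient in DNA damage repair.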

[3] = NCI Yeast Anticancer Drug Screen. Data for the cln2 rad14 strain (AID 165);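 note: 0% = growth equal to vehicle treated cultures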; settings: S. cerevisiae cln2 rad14 strain, at 50.0 µM, active compounds read high
Outline: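 Each compound was tested on cln2 rad14 yeast. Inhibition of growth was calculated against vehicle-exposed controls.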

[4] = NCI Yeast Anticancer Drug Screen. Data for the bub3 strain (AID 167); settings: S. cerevisiae bub3 mutant strain, at 50.0 µM, active compounds read high
Outline: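 Compounds were applied to a genetically altered yeast strain carrying a cell-cycle control defect. Growth inhibition was scored against vehicle-treated controls.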

[5] = NCI Yeast Anticancer Drug Screen. Data for the mlh1 rad18 strain (AID 175); settings: S. cerevisiae mlh1 rad18 strain growth inhibition; at 50.0 µM; active compounds read high
Outline: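 Vehicle-treated cultures served as the reference for growth inhibition in a yeast strain carrying DNA damage repair alterations exposed to each compound.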

[6] = NCI Yeast Anticancer Drug Screen. Data for the mec2-1 strain (AID 157); settings: S. cerevisiae mec2-1 strain, at 50.0 µM, active compounds read high
Outline: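 Vehicle-treated cultures served as reference for growth inhibition of compound-exposed mec2-1 yeast.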

Measured: growth inhibition

COc1ccc(/C=c2\[nH]c3nc(=O)c(N4CCOCC4)c(N)n3c2=O)cc1
inactive: [1] 0.9% | [2] 1.6% | [3] -11.8% | [4] -26.1% | [5] -10.2%

CCCCCCC(=O)CCCC(C)CCCC(C)C (stereo unspecified)
inactive: [1] -13.5% | [6] -23.6% | [5] -3.85%

CC(C)Oc1ccc(C(=O)NS(=O)(=O)c2ccc(N)cc2)cc1
inactive: [1] -25% | [6] -32.5% | [5] -8.4%

CC1(C)C2CCC1(CS(=O)(=O)O)C(=O)C2 (stereo unspecified)
inactive: [1] -14% | [3] -58.4% | [4] -4.65% | [5] -1.2%

C=C1C(=O)OC2/C=C(\CO)CC/C=C(\CO)CC(OC(=O)C(C)C)C12 (stereo unspecified)
inactive: [1] -17% | [2] -16% | [3] 24.4% | [4] -7%

Cn1c(=S)sc2ccc3ccccc3c21
inactive: [1] -17.4% | [6] -11.1% | [5] -25.9%

O=C1NC(N/N=C\c2ccccc2)=N/C1=C/c1ccc(Cl)cc1
inactive: [1] 22.6% | [2] 11.7% | [3] 17.8% | [4] 16.7% | [5] -1.85%

C[n+]1ccc(/C=C\c2ccc3c(c2)OCO3)cc1
inactive: [1] -1.4% | [6] -26.9% | [5] 2.6%

O=C1Nc2ccccc2CCc2ccccc21
inactive: [1] -18.1% | [6] -34.3% | [5] -7.2%

C[N+](C)(C)CN1C(=O)c2ccccc2C1=O
inactive: [1] -11.9% | [6] -29.2% | [5] -4.8%

COc1cc(/C=N\NC(=O)OC(C)(C)C)cc(OC)c1OC
inactive: [1] 6.25% | [5] 10.5%

O=C1c2ccccc2C(=O)N1CNc1ccc(Cl)cn1
inactive: [1] -18.9% | [6] -43.9% | [5] -24.6%

Cc1ccc2c(sc(-c3ccc4c(c3)sc(-c3ccc5c(c3)sc(-c3ccc(N(C)C)cc3)[n+]5C)[n+]4C)[n+]2C)c1S(=O)(=O)O (tested in a mixture with another compound)
active: [5] 70.4%
inactive: [1] 27.7% | [2] 46.4% | [3] 40.1% | [4] 35%

Cc1cccc(-c2nc3cc(Cl)ccc3c(=O)o2)c1
inactive: [1] -10.8% | [6] -13.6% | [5] 6.6%

CC(C)CC(NC(=O)CCl)C(=O)NCC(=O)O (stereo unspecified) (ClAc-[ξL]-Gly-OH)
inactive: [1] 8.05% | [6] 9.65% | [5] -3.75%

COC(=O)C(Cc1nc2ccccc2[nH]c1=O)C(=O)C(=O)Nc1cc(C(F)(F)F)ccc1Cl (stereo unspecified)
inactive: [1] 5.3% | [2] 19.4% | [4] 2.4%

COc1cc([C@H]2OC[C@@H]3C(c4cc(OC)c5c(c4)OCO5)OC[C@H]23)cc(OC)c1OC (stereo partly specified)
inactive: [1] -8.65% | [2] -26.9% | [3] 21% | [4] -1.35% | [5] -53.1%

Cc1ccc(/C=N/N2C(=O)c3ccccc3C2=O)cc1
inactive: [1] -28.9% | [6] -43.1% | [5] -37.9%

N#Cc1c(N)oc(-c2cccc([N+](=O)[O-])c2)c1C#N
inactive: [1] 24.6% | [2] -19.9% | [3] 10.8% | [4] -6.3% | [5] -16.9%

C=C(CCC(C(=O)O)C1CCC2(C)C3=C(CCC12C)C1(C)CCC(O)C(C)(C)C1CC3)C(C)C (stereo unspecified)
inactive: [1] -4% | [2] -0.75% | [3] 2.15% | [4] -23.6% | [5] -8.25%

CNc1nc2c(C)ccc3[nH]c(N(C)C)nc3c-2n1
inactive: [1] 14.2% | [2] 11.3% | [3] 8.1% | [4] 4.65% | [5] -10.9%

O=C1C=CC=C/C1=C1\N=C(c2ccccc2OCC(=O)c2ccc(Br)cc2)SS1
inactive: [1] 10.1% | [2] 12.8% | [3] 8.75% | [4] -0.75% | [5] -43.5%

Cc1ccccc1CC1c2[nH]c3ccccc3c2CCN1C (stereo unspecified)
inactive: [1] -9.95% | [6] -50.5% | [5] -22.4%

From PubChem BioAssay (NCI)
